“And” between values parts separate entries of the source, which are not always exact repeats. Equal entries are not always repeated. Among all 65,000 compounds or so, about 45 (0.07%) were called active. Not all results are given here. A number with no mark means an inactive call. Calls follow the shape of the full dose curve.
Test system: Schistosoma mansoni peroxiredoxin 2 (Prx2)
Assay: Schistosoma Mansoni Peroxiredoxins (Prx2)
Settings: S. mansoni Prx2 activity coupled to TGR/GSH (TGR is thioredoxin glutathione reductase), NADPH fluorescence loss, qHTS
From the text: NIH Molecular Libraries Screening Centers Network [MLSCN]
NIH Chemical Genomics Center [NCGC]
David Williams [Illinois State University]
Schistosoma mansoni, a causative agent of schistosomiasis, resides in the bloodstream of their host up to 30 years without being eliminated by the host immune attack. One proposed survival mechanism is the production of an antioxidant "firewall" that neutralizes the oxidative assault of the host's immune attack. Schistosoma mansoni peroxiredoxins (Prx) are important parasite antioxidant proteins that play a crucial role in redox balance mechanisms. […] First, the proteins are essential for the parasite survival. […] Third, the protein(s) is amenable for study at the molecular level and can be produced in bacteria in large quantities, in soluble and active form. Inhibition of Prx activity was screened in a coupled-enzyme format with reducing equivalents being transferred from NADPH to […] intermediate via thioredoxin/glutathione reductase (TGR)-catalyzed reaction, then from thioredoxin to hydrogen peroxide via Prx-catalyzed electron transfer. A decrease in the fluorescence intensity of NADPH was used to measure the enzyme activity. Purified S. mansoni TGR and Prx were provided by Professor David L. Williams, Illinois State University.
NCGC Assay Protocol Summary:
100 mM phosphate buffer, pH 7.4, 10 mM EDTA, 0.01% Tween-20.
100 uM NADPH/25 nM TGR/700 uM GSH/50 nM Prx2 mixture in columns 1, 2, 5-48. Titration of control potassium antimonyl tartrate (PAT, from 1 mM, then 1:5) pin-transferred to lower half of column 2. Column 1 and upper half of column 2 are neutral (100% activity).
Three uL of reagents were dispensed to 1536-well Greiner black plates. Compounds and controls (20 nL) were transferred via Kalypsys PinTool. The plates were incubated for 15 min at room temperature, and then a 1 uL aliquot of 400 uM NADPH/700 uM GSH was added, immediately followed by a 1uL aliquot of 2.5 mM H2O2 (to start the reaction). The plate was transferred to ViewLux (Perkin-Elmer) High-throughput CCD imager where kinetic measurements (every 30 sec, for a total of 8 min) of NADPH fluorescence were taken using 365 nm excitation/450 nm emission filter set. During dispense, enzyme-containing reagent bottles were kept submerged into 4 deg C water bath to minimize degradation.
Keywords: NIH Roadmap, MLSCN, MLI, MLSMR, David Williams, Peroxyredoxin, Schistosoma mansoni, prx2, prx, , qHTS, NCGC
Potency is read from the fitted curve at half-maximal effect.

| SMILES | Potency |
| --- | --- |
| COc1ccccc1-c1nc(NCCNC(C)=O)c2ccccc2n1 | > 57 µM |
| O=C(c1cccc(F)c1)N1CCC2(CCCN(Cc3ccncc3)C2)CC1 | > 57 µM |
| O=c1cc(-c2ccccc2)[nH]c2nc(Cl)ccc12 | > 57 µM |
| O=c1cc(-c2ccc(O)c(O)c2)oc2cccc(O)c12 | > 57 µM |
| CC(C)C[C@@H](CC(=O)N[C@@H](CCC(=O)O)CC(=O)O)NC(=O)[C@@H]1CCCC[C@H]1NC(=O)C[C@@H](NC(=O)C[C@H](Cc1c[nH]c2ccccc12)NC(=O)[C@@H]1CCCC[C@H]1N)C(C)C | > 57 µM |
| C[N+]1(CCN=C=NC2CCCCC2)CCOCC1 | > 57 µM |
| O=C(c1cc(C(F)(F)F)cc(C(F)(F)F)c1)N1CCC2(CC1)CN(c1ccncc1)C2 | > 57 µM |
| O=C(c1csnn1)N1CCC[C@@]2(CCN(Cc3nccs3)C2)C1 | > 57 µM |
| COC(=O)[C@@]1(Cc2ccc(F)cc2)[C@H]2c3cc(C(=O)N4CCCC4)n(Cc4ccc(OC(F)(F)F)cc4)c3C[C@H]2CN1C(=O)c1ccccc1 | > 57 µM |
| CC[C@]1(C)CC(=O)NC1=O | > 57 µM |
| Cn1cc(-c2nc3cnc(N4CCNCC4)nc3n(CCC#N)c2=O)c2ccccc21 | > 57 µM |
| O=C(O)c1ccc(C(=O)c2ccccc2C(=O)O)cc1C(=O)O | > 57 µM |
| O=C1c2ccccc2C(=O)N1CCCSc1ccccc1 | > 57 µM |
| O=C(O)COc1c(Cl)cc(Cl)c2cccnc12 | > 57 µM |
| COc1cccc(Cn2c(=O)c(-c3cc(F)cc(F)c3)nc3cnc(OC)nc32)c1 | > 57 µM |
| CCC[C@@H]1C[C@@]1(CCC)C(NC(=O)c1ccc(-c2ccccc2)cc1)c1cccc(Cl)c1 (some centres undefined) | > 57 µM |
| COc1cccc(-c2nc(Nc3ccncc3)c3ccccc3n2)c1 | > 57 µM |
| Clc1ccc(C(c2ccc(Cl)cc2)n2cc[n+](C[C@@H](OCc3ccc(Cl)cc3Cl)c3ccc(Cl)cc3Cl)c2)cc1 | > 57 µM |
| CC(=O)N1CCC2(CC1)CCN(c1ccncc1)CC2 | > 57 µM |
| CCOc1ccc(N=NS(=O)(=O)O)cc1 | > 57 µM |
| NCCNCC1CCNCC1 | > 57 µM |
| CN(C)c1cc2c(Nc3ccc4c(cnn4Cc4ccccc4)c3)ncnc2cn1 | > 57 µM |
| C[C@@H]1CC[C@H]2[C@H](C)[C@H]3[C@H](C[C@H]4[C@@H]5CC=C6C[C@@H](O)CC[C@@]6(C)[C@@H]5C[C@@H](O)[C@]34C)N2C1 | > 57 µM |

| SMILES | Potency |
| --- | --- |
| CCNc1ncc2nc(CCc3ccccc3)c(=O)n(-c3ccc(OC)cc3)c2n1 | > 57 µM |
| Oc1c(Br)cc(CN(Cc2cc(Br)c(O)c(Br)c2)C2CCCCC2)cc1Br | > 57 µM |
| COc1ccc(-n2c(=O)c(C)nc3cnc(N4CCOCC4)nc32)cc1 | > 57 µM |
| C[C@@H](N)[C@@H](C)Cc1ccccc1 | > 57 µM |
| CN1CCN2c3ccccc3Cc3ccccc3[C@@H]2C1 | > 57 µM |
| CNc1nc(-c2ccccc2OC)nc2ccccc12 | > 57 µM |
| O=C(Nc1ccccc1)N[C@H]1C[C@H](C(=O)O)Nc2cc(Cl)cc(Cl)c21 | > 57 µM |
| COc1ccc(C(=O)N/N=C2/C(=O)c3c(C)cc(C)cc3CC2(C)C)cc1 | > 57 µM |
| N#Cc1cc2[nH]c(=O)c(=O)[nH]c2cc1[N+](=O)[O-] | > 25.6 µM |
| c1cncc(CNc2ccnc(-c3ccc4c(c3)OCO4)n2)c1 | > 57 µM |
| O=C(c1csnn1)N1CCC2(CCN(Cc3nccs3)CC2)CC1 | > 57 µM |
| COCCNc1ncnc2ccc(-c3ccccc3CN(C)C)cc12 | > 57 µM |
| O=c1c(-c2ccc(F)cc2)nc2cnc(N3CCOCC3)nc2n1-c1ccccc1 | > 11.4 µM |
| CC(=O)/C(=N\N=C(N)N)c1ccccc1 | > 57 µM |
| COCCn1c(=O)c(-c2ccccc2)nc2cnc(N3CCOCC3)nc21 | > 57 µM |
| CN(C)c1ncc2nc(-c3ccc(F)cc3)c(=O)n(Cc3ccc(F)cc3)c2n1 | > 57 µM |
| O=C1NC(=O)[C@@](Cc2ccccc2)(c2cccnc2)N1 | > 57 µM |
| N#Cc1cccc(-c2ccc3ncnc(NCc4cccs4)c3c2)c1 | > 57 µM |
| O=C(Oc1ccc2c(c1)CN(Cc1ccccc1)CO2)c1ccccc1 | > 57 µM |
| O=C(O)c1nn(-c2ccc(Cl)cc2)c2c1C(=O)c1ccccc1C2=O | > 57 µM |
| O=C(O)c1c(Br)c(Br)c(Br)c(Br)c1C1c2ccc(O)cc2Oc2cc(O)ccc21 | > 57 µM |
| c1ccc2c(Nc3ccncc3)nc(-c3ccc4c(c3)OCO4)nc2c1 | > 57 µM |
| CCON=C1C(C)(C)C(C)(C)C(C)(C)C1(C)C | > 57 µM |

| SMILES | Potency |
| --- | --- |
| Cc1ccc(-c2nn(CC(C)(C)C)c3ncnc(N)c23)cc1 | > 57 µM |
| CN/C(=C\[N+](=O)[O-])NCCSCc1csc(CN(C)C)n1 | > 57 µM |
| c1ccc2nc(C3=NCCN3)cnc2c1 | > 57 µM |
| Cc1[nH]c(N)nc(=S)c1CCCNc1ccccc1 | > 57 µM |
| COc1ncc2nc(-c3ccc(Cl)cc3)c(=O)n(C)c2n1 | > 57 µM |
| CCNc1ncc2ncc(=O)n(CCc3ccccc3)c2n1 | > 57 µM |
| COc1ccccc1-c1cc(NCc2cccs2)ncn1 | > 57 µM |
| O=C(c1csnn1)N1CCC2(CC1)CN(c1ncccn1)C2 | > 57 µM |
| COCCn1c(=O)c(-c2cccc(F)c2)nc2cncnc21 | > 57 µM |
| Cc1c2c(nc3ccccc13)-c1cccc(=O)n1C2 | > 57 µM |
| O=C(c1ccco1)N1CCC[C@@]2(CCN(c3ccccc3)C2)C1 | > 57 µM |
| COc1ccc(C(=O)N2CCC3(CC2)CCN(c2ccccn2)CC3)cc1 | > 57 µM |
| CN(C)CC/C=C1\c2ccccc2CSc2ccccc21 | > 57 µM |
| COc1ccccc1CNc1ncnc2ccc(-c3ccc4c(c3)OCO4)cc12 | > 57 µM |
| CC(C)NC(=O)N1CCC2(CC1)CCN(C(=O)c1cccn1C)CC2 | > 57 µM |
| COc1ccccc1CNc1ccnc(-c2c(C)noc2C)n1 | > 57 µM |
| O=C(c1cnccn1)N1CCC[C@@]2(CCN(Cc3ccncc3)C2)C1 | > 57 µM |
| COc1ccccc1N1CCN(CCN2C(=O)c3ccccc3C(C)(C)C2=O)CC1 | > 57 µM |
| COC(=O)N1CCC2(CCCN(Cc3ccccc3OC)C2)CC1 | > 57 µM |
| N#C/C(=C\c1ccc(O)c(O)c1)C(=O)NCc1ccccc1 | > 57 µM and > 11.4 µM |
| COc1ccc(Oc2ncc3nc(-c4ccc(F)cc4)c(=O)n(C)c3n2)cc1 | > 57 µM |
| O=C(c1csnn1)N1CCC[C@@]2(CCN(c3cccc(-c4ccccc4)c3)C2)C1 | > 57 µM |
| Clc1ccc(C=Nc2ccc3c(c2)Cc2ccccc2-3)c(Cl)c1 | > 57 µM |

| SMILES | Potency |
| --- | --- |
| CC(=O)N1CCC2(CCCN(c3ncccn3)C2)CC1 | > 57 µM |
| Cc1ccc(S(=O)(=O)NC(=O)NN2C[C@H]3CCC[C@@H]3C2)cc1 | > 57 µM |
| COc1ccc2[nH]cc(CCNc3ncnc4ccc(-c5ccc(C(=O)N(C)C)cc5)cc34)c2c1 | > 57 µM |
| N#C/C(=C\c1ccc(O)c(O)c1)C(N)=O | > 57 µM |
| COC(=O)[C@@]1(Cc2ccc(F)cc2)[C@H]2c3cc(C(=O)N(C)C)n(CCc4c[nH]c5ccc(OC)cc45)c3C[C@H]2CN1C(=O)c1ccccc1 | > 57 µM |
| CNc1ncnc2ccc(-c3cccc(NS(C)(=O)=O)c3)cc12 | > 57 µM |
| Nc1ccc2[nH]cc(CCC(=O)O)c2c1 | > 57 µM |
| O=c1c(-c2ccc(F)c(F)c2)nc2cncnc2n1-c1ccccc1 | > 57 µM |
| COCCn1c(=O)c(-c2cccs2)nc2cnc(N3CCN(C)CC3)nc21 | > 57 µM |
| O=C(O)c1nccnc1C(=O)Nc1ccc(Br)cn1 | > 57 µM |
| Cc1nc2cnc(N3CCN(C)CC3)nc2n(CCC#N)c1=O | > 57 µM |
| COc1ccccc1N1CCN(C[C@@H]2CN3C(=O)N(C)c4ccccc4C3=N2)CC1 | > 57 µM |
| COC(=O)[C@@]1(Cc2ccc(OC)cc2)[C@H]2c3cc(C(=O)N4CCCC4)n(Cc4ccc(C(F)(F)F)nc4)c3C[C@H]2CN1C(=O)c1ccccc1 | > 57 µM |
| CN(C)C(=O)c1ccc(-c2cncnc2Nc2ccccc2)cc1 | > 57 µM |
| NC(=O)c1ccc(OC[C@H](O)CN2CC=C(c3ccc(F)cc3)CC2)cc1 | > 57 µM |
| COc1ccc2c(=O)cc(-c3ccccc3)oc2c1O | > 57 µM |
| NCCCNCCCCN(CCCN)/[N+]([O-])=N/O | > 57 µM |
| OCCN1CCN(CC/C=C2\c3ccccc3Sc3ccc(C(F)(F)F)cc32)CC1 | > 57 µM |
| COCCn1c(=O)c(-c2cc(F)cc(F)c2)nc2cncnc21 | > 11.4 µM |
| Cc1c(S(=O)(=O)O)ccc(N=Nc2c(O)c(C(=O)O)cc3ccccc23)c1Cl | > 57 µM |

From PubChem BioAssay AID448 (National Center for Advancing Translational Sciences (NCATS), 2006)
